TDP1 cell CPT = qHTS for Inhibitors of human tyrosyl-DNA phosphodiesterase 1 (TDP1): qHTS in cells in presence of CPT; chicken DT40 Tdp1-/-;hTDP1 cells + 20 nM CPT, ATP luminescence, 48 h; Potency, µM (top dose mostly 46.2 µM), for the others: top-dose activity change, negative = growth inhibition, hits mostly inhibitors; hit rate 12% among 420,000; AID 686979, 2013; further: potency means the concentration at half of the fitted maximal effect; nearly all actives have a fitted effect of over 55% in size
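Chicken DT40 Tdp1-/- cells stably complemented with human TDP1 were seeded at 400 cells/well in medium containing 20 nM camptothecin, exposed to pin-transferred compounds, and grown at 37 °C for at least 48 hr. Viability was read as ATP luminescence.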
uPA surface inh = qHTS for Inhibitors of Cell Surface uPA Generation. cell surface uPA generation assay, qHTS. hit rate 0.31% among 330,000. AID 540303, 2011. Potency, µM (series often up to 38.3 µM), for the others: top-dose activity change, negative = inhibition, actives largely listed as inhibitors; active means well fitted inhibition curve with a large enough effect; inconclusive means small, poorly fitted or top-dose-only effect; inactive means no such curve, though single readings can be large or run the other way; tested in mouse RAW 264.7 cells; further: potency means the concentration at half of the fitted maximal effect; nearly all actives have a fitted effect of over 55% in size
HT1080-NT tox = qHTS for induction of synthetic lethality in tumor cells producing 2HG: qHTS for the HT-1080-NT fibrosarcoma cell line. AID 686970, 2013. hit rate 1.6% among 360,000. HT-1080-NT fibrosarcoma viability, CellTiter-Glo ATP luminescence, 48 h. Potency, µM (titrated, usually from 46.1 µM), for the others: top-dose activity, negative = less viability, actives largely listed as cytotoxic;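 further: NT is the 2HG producing partner of a matched IDH1 knockdown line; potency means the concentration at half of the fitted maximal effect; 0% = DMSO-treated cells and -100% = media-only wells without cells; nearly all actives have a fitted effect of over 55% in size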
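Luminescent CellTiter-Glo readout after 48 hours of compound exposure at 37 degrees C defined viability of HT-1080-NT cells. Activity was normalized to DMSO wells and cell-free media wells; concentration-response curves were fitted and assigned curve classes.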
HT1080 IDH1KD tx = qHTS for induction of synthetic lethality in tumor cells producing 2HG: qHTS for the HT-1080-IDH1KD cell line | HT-1080 IDH1 knockdown viability, ATP luminescence, 48 h | AID 686971, 2013 | Potency, µM (series often up to 46.1 µM), inactives show top-dose activity, negative = toxicity, most hits filed as cytotoxic | hit rate 2% among 360,000;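 further: potency means the concentration at half of the fitted maximal effect; 0% = DMSO wells and -100% = cell-free medium wells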
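In this qHTS, HT-1080 cells depleted of IDH1 are exposed for 48 h at 37 °C to compound titrations. Toxicity is scored from CellTiter-Glo luminescence, with DMSO as full viability and medium alone as none.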
DT40 TDP1 no CPT = qHTS for Inhibitors of human tyrosyl-DNA phosphodiesterase 1 (TDP1): qHTS in cells in absence of CPT; Potency, µM (highest dose often 46.2 µM), without a hit: at the top dose activity change, negative = growth inhibition, actives largely listed as inhibitors; hit rate 15% among 420,000; DT40 Tdp1-/- hTDP1 cells, no CPT, ATP luminescence, 48 h; AID 686978, 2013; further: potency means the concentration at half of the fitted maximal effect; nearly all actives have a fitted effect of over 55% in size
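Luminescent ATP content (CellTiter-Glo) served as the growth readout. Knockout chicken DT40 cells expressing human TDP1 were exposed to compounds without camptothecin for a minimum 48 hr at 37 °C.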
IL1B secr inh = qHTS for Inhibitors of Inflammasome Signaling: IL-1-beta AlphaLISA Primary Screen | THP-1 LPS/ATP IL-1B secretion, AlphaLISA, 16 h; hits give low values | activity change, % at 57.5 µM | hit rate 4.7% among 360,000; in the data active means activity change below about -50%; inconclusive means mostly about -30% to -49%
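THP-1 cells pretreated 1 hr with compounds (up to 57.5 uM final), then stimulated with LPS (250 ng/mL final) plus ATP (1.25 mM final); secreted IL-1B measured by AlphaLISA after 16 hr, decreased signal indicating inhibition.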
An asterisk follows results filed as active. Sampled rows, rich in hits. Any-hit rate of the full collection: about 19%. Unless noted, the call rests on the fitted dose curve; in most records, active means well fitted curve in the direction sought with a large enough effect; inconclusive means small, poorly fitted or top-dose-only effect, or another doubt; inactive means no such curve, though single readings can be large; an effect the other way counts as inactive or inconclusive. Unless noted, on the % scale 0 is the no-effect control and ±100 the full control effect.

`COc1cc(CN(C(=O)COc2ccccc2Cl)c2ccccn2)cc(OC)c1OC` gave TDP1 cell CPT inconclusive and DT40 TDP1 no CPT 18.4µM*.
`CCOc1ccccc1C(=O)Oc1c(S(=O)(=O)c2ccc(C)cc2)c(C)nn1-c1ccccc1` gave TDP1 cell CPT 10.3µM* and DT40 TDP1 no CPT 20.6µM*.
COc1ccc(C(=O)C23CC4CC(C2)CC(C(=O)c2ccc(OC)cc2)(C4)C3)cc1 was read as TDP1 cell CPT inconclusive, uPA surface inh 5.0%, HT1080-NT tox 1.6%, HT1080 IDH1KD tx 0.4%, DT40 TDP1 no CPT 16.4µM* and IL1B secr inh 13.0.
`O=C(O)CCC(=O)N1CCN(S(=O)(=O)c2ccc3ccccc3c2)CC1` gave TDP1 cell CPT -20.6%, uPA surface inh 0.6%, HT1080-NT tox -8.4%, HT1080 IDH1KD tx -1.9%, DT40 TDP1 no CPT inconclusive and IL1B secr inh -1.9.
CCCN1CNc2c(c(=O)[nH]c(=S)n2CCc2cc(OC)cc(OC)c2)C1 was read as TDP1 cell CPT inconclusive, HT1080-NT tox 0.7%, HT1080 IDH1KD tx 12.7% and DT40 TDP1 no CPT inconclusive.
`COc1ccccc1N1CCN(CC(O)c2c(C)[nH]c3ccccc23)CC1` (configuration not stated) gave TDP1 cell CPT inconclusive, uPA surface inh -9.8%, HT1080-NT tox -13.1%, HT1080 IDH1KD tx -18.0%, DT40 TDP1 no CPT 16.4µM* and IL1B secr inh -3.4.
Cc1ccc(-n2nc3c(=O)n(CCCC(=O)NCC(C)c4ccccc4)nc(C)c3c2C)cc1 (configuration not stated) was read as TDP1 cell CPT inconclusive, uPA surface inh inconclusive, HT1080-NT tox -9.9%, HT1080 IDH1KD tx -7.5%, DT40 TDP1 no CPT 14.6µM* and IL1B secr inh -10.7.
Cc1cccc(NC(=O)C[n+]2ccc(N(C)C)cc2)c1 was read as TDP1 cell CPT 14.6µM*, uPA surface inh -1.4%, HT1080-NT tox inconclusive, HT1080 IDH1KD tx inconclusive, DT40 TDP1 no CPT inconclusive and IL1B secr inh 0.0.
Screening CN(Cc1ccccc1)S(=O)(=O)c1ccc(NC(=S)NC(=O)C(C)(C)C)cc1 returned TDP1 cell CPT 20.6µM*, uPA surface inh 7.7%, HT1080-NT tox -2.4%, HT1080 IDH1KD tx 0.6%, DT40 TDP1 no CPT 16.4µM* and IL1B secr inh -12.5.
For CC(C)NC(=O)c1ccc2c3n(nc2c1)-c1ccc(Cl)cc1CO3 the results were TDP1 cell CPT inconclusive, uPA surface inh inconclusive, HT1080-NT tox -9.8%, HT1080 IDH1KD tx -14.1%, DT40 TDP1 no CPT inconclusive and IL1B secr inh -6.0.
Screening Cc1ccc(Cn2cc(S(=O)(=O)c3cccc(C)c3)c(=O)c3cc(F)c(N4CCOCC4)cc32)cc1 returned TDP1 cell CPT inconclusive and DT40 TDP1 no CPT -26.8%.
Cc1cccc(C(=O)Oc2cccc3c(O)cccc23)c1 was read as TDP1 cell CPT -24.8%, uPA surface inh inconclusive, HT1080-NT tox -9.5%, HT1080 IDH1KD tx -4.2%, DT40 TDP1 no CPT -11.2% and IL1B secr inh 12.3.
For CN1CCN(S(=O)(=O)c2ccc(CNC(=O)c3ccccc3)s2)CC1 the results were TDP1 cell CPT -16.0%, uPA surface inh -12.5%, HT1080-NT tox 14.7%, HT1080 IDH1KD tx -2.1%, DT40 TDP1 no CPT 6.9% and IL1B secr inh 35.4.
Screening C=C1C2=C(C(=O)N1OC)[C@@H](O)[C@@](C)(O)[C@@H](CCCCC)O2 returned TDP1 cell CPT 14.6µM*, HT1080-NT tox inconclusive, HT1080 IDH1KD tx inconclusive, DT40 TDP1 no CPT 13µM* and IL1B secr inh -83.4*.
`COc1ccc(Br)cc1CNC(=O)CCC(=O)N1CCSc2ccccc21` gave TDP1 cell CPT inconclusive, uPA surface inh 7.9%, HT1080-NT tox 13.5%, HT1080 IDH1KD tx 3.9%, DT40 TDP1 no CPT 20.6µM* and IL1B secr inh -8.5.
`Cn1c(=O)c(-c2cccs2)nc2cncnc21` gave TDP1 cell CPT 20.7% and DT40 TDP1 no CPT -21.2%.
`OCC(S)CS` (configuration not stated) gave TDP1 cell CPT inconclusive and DT40 TDP1 no CPT 16.8µM*.
`C[C@@]12C(=O)Nc3cc(F)ccc3C(=O)N1[C@H]1c3cc(Br)ccc3OC[C@@H]1[C@@H]2c1ccccc1` gave TDP1 cell CPT inconclusive, uPA surface inh inconclusive, HT1080-NT tox inconclusive, HT1080 IDH1KD tx inconclusive, DT40 TDP1 no CPT inconclusive and IL1B secr inh -28.1.
Screening Cc1cccc(CN2CCN(C(=O)CN(C)C(C)C(=O)Nc3ccc(C(N)=O)cc3)CC2)c1 (configuration not stated) returned TDP1 cell CPT -17.9%, uPA surface inh 12.4%, HT1080-NT tox -1.4%, HT1080 IDH1KD tx -1.1%, DT40 TDP1 no CPT -29.0% and IL1B secr inh -2.4.
Screening CCSc1nnc2c(n1)OC(c1sccc1C)N(C(C)=O)c1ccccc1-2 (configuration not stated) returned TDP1 cell CPT inconclusive and DT40 TDP1 no CPT 13µM*.
`COc1ccc(Nc2nc(C)nc3c2nnn3Cc2ccccc2)cc1OC` gave TDP1 cell CPT inconclusive, uPA surface inh -8.1%, HT1080-NT tox -14.1%, HT1080 IDH1KD tx -12.9%, DT40 TDP1 no CPT 23.1µM* and IL1B secr inh -10.9.
`O=C(NCCc1ccc(F)cc1)C(=O)NCC(c1ccco1)S(=O)(=O)c1ccccc1` (configuration not stated) gave TDP1 cell CPT -1.6% and DT40 TDP1 no CPT -7.2%.
Screening CCOC(=O)C1=NN(C(=O)c2ccccc2)C(O)(c2ccc(C)cc2)C1 (configuration not stated) returned TDP1 cell CPT inconclusive, uPA surface inh 2.1%, HT1080-NT tox -4.5%, HT1080 IDH1KD tx 11.8%, DT40 TDP1 no CPT 25.9µM* and IL1B secr inh 18.0.
`O=C(O)CCc1nc2cc(C(F)(F)F)ccc2n(Cc2ccccc2)c1=O` gave TDP1 cell CPT -29.1%, uPA surface inh -3.6%, HT1080-NT tox -9.7%, HT1080 IDH1KD tx -4.7%, DT40 TDP1 no CPT inconclusive and IL1B secr inh 19.9.
For COC(=O)c1ccc(N2CCN(C)CC2)c(NC(=O)COc2ccc(OC)cc2)c1 the results were TDP1 cell CPT 20.6µM*, uPA surface inh -2.3%, HT1080-NT tox -5.2%, HT1080 IDH1KD tx -4.9%, DT40 TDP1 no CPT -25.2% and IL1B secr inh -23.5.
